HDAC3 inh = HDAC3 deacetylase inhibitors, primary screen, biochemical, fluorescence, cell-free homogeneous | recombinant HDAC3, fluorogenic peptide/trypsin coupled | inhibition, % at 8.3 µM | actives 0.15% (n = 320,000); in the data active means inhibition above about 26%, passing the limit was not always enough; inconclusive means no clear call, values can overlap the other calls
PvdQ acylase = P. aeruginosa PvdQ acylase inhibitors, primary screen, biochemical, fluorescence, plate reader and imaging, single point | PvdQ acylase [Pseudomonas aeruginosa LESB58] | purified PvdQ acylase | inhibition, % at 10 µM | actives 0.063% (n = 340,000) | AID 488965, 2010; in the data active means inhibition above about 30%, passing the limit was not always enough; inconclusive means no clear call, values can overlap the other calls;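 further: 0% = vehicle neutral wells and 100% = reference inhibitor wells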
PHOSPHO1 inh = PubChem AID 1565. Phosphoethanolamine/phosphocholine phosphatase (Homo sapiens), Q8TCT1. recombinant PHOSPHO1, absorbance phosphatase assay. inhibition, % at 13.3 µM. actives 1.1% (n = 290,000); in the data active means inhibition above about 60%
Target sequence (Q8TCT1 whole entry, looked up): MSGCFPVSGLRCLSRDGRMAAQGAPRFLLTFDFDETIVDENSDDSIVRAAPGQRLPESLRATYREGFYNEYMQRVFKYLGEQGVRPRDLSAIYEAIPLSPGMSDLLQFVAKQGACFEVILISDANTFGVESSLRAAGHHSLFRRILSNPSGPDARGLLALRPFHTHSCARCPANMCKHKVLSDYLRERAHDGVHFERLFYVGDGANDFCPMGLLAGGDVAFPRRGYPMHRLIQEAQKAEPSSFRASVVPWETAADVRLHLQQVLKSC
JMJD2C inh = inhibitors of GASC-1 histone demethylase, primary screen, biochemical, fluorescence, DELFIA europium; Lysine-specific demethylase 4C (Homo sapiens), Q9H3R0; GST-JMJD2C(1-420) H3K9me3 demethylation; inhibition, % at 2.35 µM; actives 0.069% (n = 330,000); AID 2099, 2009;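 active means more than half of a compound's replicate wells show inhibition beyond 50%, single wells judged on their own value; inconclusive means some, but no more than half, of replicates pass 50% inhibition; inactive means no replicate passes 50% inhibition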;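 further: signal counts dimethyl H3K9 product captured on neutravidin plate; 0% = median of DMSO wells and 100% = 0.3 times that DMSO median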
Target sequence (Q9H3R0 1-420 limits assumed): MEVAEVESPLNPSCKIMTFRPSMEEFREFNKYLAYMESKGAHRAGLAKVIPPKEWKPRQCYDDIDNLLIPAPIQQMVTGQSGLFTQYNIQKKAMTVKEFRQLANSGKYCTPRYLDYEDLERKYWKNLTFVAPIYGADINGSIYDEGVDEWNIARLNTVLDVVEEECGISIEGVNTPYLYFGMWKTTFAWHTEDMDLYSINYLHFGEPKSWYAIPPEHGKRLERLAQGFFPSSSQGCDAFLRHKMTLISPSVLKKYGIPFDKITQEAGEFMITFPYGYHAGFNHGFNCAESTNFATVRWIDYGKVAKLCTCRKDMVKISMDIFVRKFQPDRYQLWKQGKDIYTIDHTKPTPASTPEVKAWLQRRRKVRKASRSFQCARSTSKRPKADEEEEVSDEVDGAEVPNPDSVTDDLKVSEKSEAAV
SUMO Mot1 rescue = yeast Mot1-301 growth rescue at high temperature, primary screen, SUMOylation pathway inhibitor project, S. cerevisiae, ATP luminescence, 38.5C | actives 1% (n = 320,000) | growth rescue, % at 18.8 µM | S. cerevisiae Mot1-301 growth rescue; percent above DMSO median, 100 means doubled;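 active means every valid replicate shows activation above 250% relative to neutral control wells; inactive means the rest, any valid replicate at or below 250%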;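 further: OY570 slx delta 5 strain wells were the positive control but not used for scaling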
p-CIP stab down = p/CIP-EGFP fusion destabilizers, primary screen, fluorescence, F442A cells; actives 0.01% (n = 290,000); 16 h; AID 1984, 2009; decrease of EGFP signal, % at 10 µM;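 active means EGFP signal decrease of at least 30% at 10 µM or well 3 SD below plate mean, unless failing retest; inactive means the rest, including hits failing retest or dose response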
* = called active by the depositor; ? = inconclusive; . = no result shown; + = active, no number. Rows were chosen to be rich in hits. Some 2.2% of all compounds tested hit in one or more screens of this group.

SMILES | HDAC3 inh | PvdQ acylase | PHOSPHO1 inh | JMJD2C inh | SUMO Mot1 rescue | p-CIP stab down
Cc1cccc(NC(c2ccc(O)cc2)c2ccc3ccc(C)nc3c2O)n1 (centres undefined) | -0.2 | 8.3 | 63.0* | -21.4 | -1.4 | -10.5
COc1ccc(NC(C)=O)cc1C#N | 1.2 | -2.5 | 34.9 | 33.3 | . | -5.3
CC(C)C1C(=O)CC(c2ccccc2)NC1c1ccccc1 (centres undefined) | 4.9 | -13.1 | 5.3 | -6.8 | 14.5 | 3.6
Cc1cc(C)cc(C(=O)Nc2cc3c4c(c2)CC(=O)N4CCC3)c1 | 5.7 | -7.4 | . | 19.7 | 0.9 | .
CCOc1ccccc1NC(=O)c1c(NC(=O)CCC(=O)O)sc2c1CCCCC2 | . | 4.4 | -147.2 | . | . | -24.2
CCOC(=O)N1C(=O)[C@@](CC)(c2ccccc2)N1C(=O)OCC | 35.3* | -15.6 | 9.9 | -8.8 | -10.8 | -0.1
CCOC(=O)C1=C(O)/C(=C\c2ccc(CNC(=O)C(=O)Nc3ccccc3)o2)N=C1C | 4.2 | -12.0 | 83.3* | 8.9 | -6.2 | -20.4
O=C1OCCC1Sc1nnc(-c2ccccc2)o1 (centres undefined) | -3.4 | -8.7 | 18.8 | 7.5 | -5.4 | -3.1
O=C(NCc1ccco1)c1ccc(N2CCCCC2)c([N+](=O)[O-])c1 | 1.3 | 3.6 | -3.9 | 9.9 | 812.1* | -1.2
C#CCSc1nnc(CSc2nc3ccccc3s2)n1-c1ccccc1 | -0.6 | -4.7 | 75.7* | -0.9 | -7.4 | 3.2
COCCn1c(C)cc(C(=O)CSc2ccc3ccccc3n2)c1C | 6.5 | -3.6 | 68.8* | 95.7 | 2.8 | -5.6
Cc1cccc(OCCCC(=O)Nc2ccc(S(=O)(=O)Nc3nccs3)cc2)c1C | 8.4 | -10.7 | 11.1 | 3.8 | 218.8 | -12.7
O=C(CN(CC1CCCO1)C(=O)CNS(=O)(=O)c1ccc(F)cc1)NC1CCCC1 (centres undefined) | 1.4 | 2.8 | 18.7 | -4.5 | 6.7 | 16.0
O=C1C2C3C=CC(C4CC34)C2C(=O)N1Cc1ccco1 (centres undefined) | -3.3 | 40.8* | -2.2 | 3.0 | -10.1 | -3.3
O=C(C1CC(=O)N(c2ccc(F)cc2)C1)N1CCCCCC1 (centres undefined) | -14.9 | -6.5 | 16.1 | 4.4 | 7.4 | -13.1
CC(Sc1nnc(-c2ccccc2F)n1C)C(=O)NC1CCCCC1 (centres undefined) | 1.7 | 30.3* | . | -7.2 | -3.2 | .
COc1ccc(Cl)cc1N1C(=O)CN(Cc2cc(OC)c(OC)c(OC)c2)C1=S | 8.3 | -9.6 | -64.4 | 0.7 | -10.1 | -19.0
O=C(CSc1ncnc2c(-c3ccc(Cl)cc3)nsc12)c1ccccc1 | -0.6 | 7.2 | 72.9* | -25.8 | -7.2 | -15.4
COC(=O)[C@@H](NC(=O)Nc1cccc(OC)c1)C(C)C | 0.2 | -7.0 | 60.1* | 6.0 | 3.2 | -10.5
CC(=O)c1ccc(N2CCN(C(=O)CCCn3c(=S)[nH]c4cc5c(cc4c3=O)OCO5)CC2)cc1 | 2.2 | -3.8 | 63.2* | . | 298.0* | -5.0
COc1ccc(CN(CC2CCCO2)S(=O)(=O)c2ccc(C(=O)O)cc2)cc1OC (centres undefined) | -2.2 | -2.8 | 97.1* | 8.4 | -1.6 | 1.7
COc1ccc(C(=O)NCCn2cc(SCC(=O)NCc3ccco3)c3ccccc32)cc1 | -1.6 | -0.4 | 61.5* | 7.2 | 556.6 | 1.3
COc1ccc(NC(=O)CC(Cc2ccccc2)C(=O)O)cc1 (centres undefined) | -8.8 | 1.4 | 1.8 | 8.4 | 282.2* | -1.1
COc1ccc(C(=O)NCCn2cc(SCC(=O)NCC3CCCO3)c3ccccc32)cc1 (centres undefined) | -3.9 | 6.1 | 57.8 | 3.3 | -9.0 | -10.2
O=C1CCCCC1Sc1nnc(Cc2cccs2)n1CCc1ccccc1 (centres undefined) | -3.1 | -12.4 | 71.3* | -1.2 | -2.4 | -4.8
SMILES | HDAC3 inh | PvdQ acylase | PHOSPHO1 inh | JMJD2C inh | SUMO Mot1 rescue | p-CIP stab down
CCN=C1Sc2nc3ccc(OCC)cc3cc2CN1CCOC | -0.1 | 7.8 | 71.9* | -1.9 | -26.6 | -6.6
Cc1c(NC(=S)N/C(=N/S(=O)(=O)c2ccc(Cl)cc2)c2ccccc2)c(=O)n(-c2ccccc2)n1C | -0.1 | -11.3 | 82.7* | -7.8 | -7.1 | -4.6
COc1ccc(/C=N/Nc2ccccc2C(=O)O)cc1Cn1cc([N+](=O)[O-])cn1 | . | -8.8 | 60.0* | 1.6 | 20.3 | -2.9
NCC1CCC(C(=O)Oc2ccc(CCC(=O)O)cc2)CC1 (centres undefined) | 81.3* | -5.3 | . | -0.4 | -1.8 | .
O=C(C1CCC(CNc2c(N3CCCCC3)c(=O)c2=O)CC1)N1CCN(c2ccccn2)CC1 (centres undefined) | 2.3 | -13.8 | 20.2 | 2.0 | -5.4 | -13.2
C[C@H]1CN([C@@H](C)CO)C(=O)c2cccc(NC(=O)Nc3ccc(C(F)(F)F)cc3)c2O[C@@H]1CN(C)S(=O)(=O)c1ccccc1 | . | 3.2 | . | . | . | .
Cc1ccc2c([N+](=O)[O-])cccc2n1 | 3.5 | 22.9 | -1.5 | 2.2 | -6.3 | -21.0
COC(=O)[C@H](C)NC(=O)Nc1ccc(S(N)(=O)=O)cc1 | -0.3 | -3.4 | -0.2 | 7.9 | -9.0 | -11.5
CCn1c(N)c(C(=O)NCC2CCCO2)sc1=S (centres undefined) | 3.8 | -13.4 | 100.2* | 12.4 | -9.8 | -5.8
CC(C)CCn1c(SCc2ccc(Cl)cc2)nc2c1c(=O)[nH]c(=O)n2C | -2.0 | -13.8 | 61.3* | -8.9 | -14.6 | -13.0
COc1ccccc1N1CCN(C(=O)CN(C)S(=O)(=O)c2cc(C)ccc2OC)CC1 | 1.9 | 1.6 | 26.2 | -15.4 | 7.6 | -4.0
O=C(NCCc1c[nH]c2ccccc12)C(=O)Nc1cc2c3c(c1)CC(=O)N3CCC2 | 7.1 | -3.6 | . | -2.9 | -8.7 | .
CSc1ccccc1C(=O)Nc1ccc(C)c(C)c1 | 2.8 | 13.9 | -19.9 | 101.8* | 234.0 | 5.7
COc1cccc(C(=O)Oc2cc(N)n(S(=O)(=O)c3ccc(C)cc3)n2)c1OC | 53.4* | -27.5 | -34.0 | -5.3 | 14.1 | -3.0
O=C(NNc1ccccc1)c1ccccc1 | . | -3.5 | . | . | . | .
CCOC(=O)c1ccc(N2C(=O)CC(Sc3nnc(C)s3)C2=O)cc1 (centres undefined) | 2.7 | -7.3 | 100.2* | -0.9 | 37.1 | 2.8
O=C(CSc1nnc(NC(=O)c2c(F)cccc2F)s1)NCc1ccc(F)cc1 | 7.0 | 1.7 | . | -5.7 | 670.2* | .
Cc1ccc(C)c(N2CCN(C(=O)CCCN3C(=S)NC(C)(C)CC3C)CC2)c1 (centres undefined) | 3.9 | 6.8 | -12.5 | -4.8 | -10.5 | -3.3
CCOc1ccc(N2C(=O)CSC23CCCCC3)cc1 | -7.2 | -9.2 | 11.6 | 2.2 | -4.0 | -14.0
CCn1c(SCC(=O)NC(=O)Nc2ccc3c(c2)OCCO3)nnc1-c1cccs1 | 4.7 | -10.0 | 65.3* | -9.3 | -26.1 | -7.1
O=C(CN(Cc1ccco1)C(=O)CNS(=O)(=O)c1ccc(F)cc1)NCc1ccccc1 | 1.9 | -1.7 | 37.0 | 10.6 | 298.3* | 2.7
